# Assay outcomes (PubChem BioAssay)
# This is one part of a sample in which hits are shown more often than they occur.
# Sfp PPTase inh: Sfp phosphopantetheinyl transferase inhibition. AID 1490. Biochemical Sfp PPTase activity, qHTS. hit rate 3.5% among 310,000. Potency, µM, for the others: largest response in the series, negative = inhibition, most hits filed as inhibitors. Q9F4F7;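 also: the enzyme is Sfp with the accession as filed and its product quenches rhodamine fluorescence; 0% = enzyme reaction without inhibitor and -100% = no enzyme wells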
#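 Buffer: 50 mM Hepes-Na pH 7.6, 10 mM MgCl2, 0.01% Nonidet P-40, 0.01% BSA. Enzyme 15 nM, pre-exposed to compound 15 min; substrates then added and fluorescence change tracked over 30 min.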
# Glioma ERSR ind: induces the endoplasmic reticulum stress response in human glioma cells | hit rate 0.02% among 420,000 | AID 602332 | U87-MG GRP78 promoter luciferase reporter, 16 h | Potency, µM, inactives show at the highest dose activation, actives largely listed as activators; also: series mostly up to about 76 µM; % of control where 0% means no effect; nearly all actives have a fitted effect of over 35% in size
#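 ERSR induction read as luciferase luminescence (Bright-Glo, 10 min at room temperature) in stably transfected human U87-MG glioma cells exposed to compounds for 16 h, using GRP78 as sensor.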
# ALOX12 inh: ALOX12 (human) lipoxygenase inhibition | Potency, µM (series often up to 108 µM), for the others: at the top dose activity change, negative = inhibition, most hits filed as inhibitors | hit rate 1.1% among 580,000 | AID 1671190 | purified 12hLO, xylenol orange hydroperoxide absorbance; also: % is scaled to controls: 0 for no effect and ±100 for the full control effect
#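 Hydroperoxide product was detected by ferrous iron/xylenol orange as the 573 to 405 nm absorbance ratio. Arachidonic acid at 40 uM (final) was turned over for 30 min at room temperature by 150 nM human 12hLO, pH 7.0 Hepes buffer, after 15 min compound preincubation.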
# VDR inhibitor: blocks the human vitamin D receptor; VDR-SRC2-3 peptide fluorescence polarization, 2 h; Potency, µM, inactives show max response, negative = inhibition, actives largely listed as inhibitors; hit rate 0.93% among 400,000; AID 504847; also: % is scaled to controls: 0 for no effect and ±100 for the full control effect
# Target sequence (P11473 whole entry, looked up): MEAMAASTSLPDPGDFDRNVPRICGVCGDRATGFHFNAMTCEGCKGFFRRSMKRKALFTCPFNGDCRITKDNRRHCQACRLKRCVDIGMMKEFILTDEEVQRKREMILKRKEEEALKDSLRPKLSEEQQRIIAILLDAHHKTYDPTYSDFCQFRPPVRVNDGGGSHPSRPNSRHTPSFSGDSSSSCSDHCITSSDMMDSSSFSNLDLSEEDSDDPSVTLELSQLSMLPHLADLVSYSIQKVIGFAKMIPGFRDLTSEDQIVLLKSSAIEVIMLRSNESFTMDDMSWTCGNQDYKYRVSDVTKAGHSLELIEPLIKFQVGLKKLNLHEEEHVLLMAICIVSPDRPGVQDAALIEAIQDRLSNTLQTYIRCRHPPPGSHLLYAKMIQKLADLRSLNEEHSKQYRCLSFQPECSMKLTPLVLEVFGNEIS
#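 Two reagent solutions held at 4 deg C in the dark were dispensed, compounds pinned at 23 nl, and the mixture incubated 2 h at room temperature. Read-out: fluorescence polarization of VDR–SRC2-3 peptide binding.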
# G9a inh: inhibitors of human histone lysine methyltransferase G9a; G9a H3K9 monomethylation, AlphaScreen, 2 h; Potency, µM (highest dose often 102 µM), for inactives: at the top dose activity, negative = inhibition, most hits filed as inhibitors; AID 504332; hit rate 8.8% among 350,000; also: % is scaled to controls: 0 for no effect and ±100 for the full control effect; nearly all actives have a fitted effect of over 75% in size
# Target sequence (Q96KQ7 913-1193 limits assumed): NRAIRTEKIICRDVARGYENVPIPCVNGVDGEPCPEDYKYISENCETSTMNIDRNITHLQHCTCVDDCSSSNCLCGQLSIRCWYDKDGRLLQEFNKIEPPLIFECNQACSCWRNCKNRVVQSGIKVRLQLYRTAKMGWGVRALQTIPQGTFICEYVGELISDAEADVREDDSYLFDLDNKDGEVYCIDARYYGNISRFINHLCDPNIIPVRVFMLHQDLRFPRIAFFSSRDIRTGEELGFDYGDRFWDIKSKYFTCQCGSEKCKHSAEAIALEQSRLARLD
#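 Chemiluminescent proximity detection of H3K9 monomethylation, read after 10 min bead incubation in the dark. Reaction: 20 nM G9a, 500 nM biotin-H3K9 peptide, 20 uM SAM cofactor, 2 h, room temperature, following 15 min enzyme-compound preincubation.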
# An asterisk follows results filed as active; ? = inconclusive; . = not tested or not shown; [ ] = remark or other dose. Calls follow the shape of the dose curve; as a rule, active = well fitted curve in the direction sought with a large enough effect; inconclusive = small, poorly fitted or top-dose-only effect, or another doubt; inactive = no such curve, though single readings can be large; an effect the other way counts as inactive or inconclusive. Potency is read from the fitted curve at half-maximal effect.
SMILES,Sfp PPTase inh,Glioma ERSR ind,ALOX12 inh,VDR inhibitor,G9a inh
O=C(CNC(=O)c1ccncc1)N/N=C/c1ccccn1,56µM*,0%,-3%,4%,-31%
Cc1ccc(N/C=C(\C#N)c2ccc(OCCCF)cc2)cc1,26%,3%,-8%,-20%,45µM*
S=c1[nH]nc(-c2ccc(Br)cc2)n1-c1ccc(Br)cc1,22%,-1%,?,0%,8.9µM*
Cc1cc(Cl)ccc1OCc1nnc(SCc2ccc(Cl)c(Cl)c2)n1C,.,.,-16%,.,.
CC(=O)N1Cc2ccccc2CC2(CCCCN2CC2CCCC2)C1 (centres undefined),.,.,67%,.,.
CCOc1ccc(S(=O)(=O)N2CCCCC2)cc1NC(=O)Cc1cccs1,.,-1%,-20%,-12%,16µM*
Cc1cc(=O)c2ccccc2n1Cc1ccccc1,5%,-2%,-3%,10%,-33%
COc1ccccc1NC(=S)NNC(=S)Nc1ccc(OC(F)F)cc1,-27%,7%,?,?,1µM*
Cc1nc(SCC(=O)NCc2ccco2)c2c(C)c(C)sc2n1,2%,-5%,0%,1%,-1%[12.7 µM]
O=C(N/N=C/C(Br)=C/c1ccccc1)c1ccncc1,?,-5%,?,-12%,.
Cn1ncc2c(=S)nc(Cl)[nH]c21,.,3%,7.1µM*,?,.
NNc1ccccc1Br,.,.,8.9µM*,.,.
CCNc1ccc(S(=O)(=O)N(C)C)cc1NCC(=O)Nc1c(F)cccc1F,10%,-5%,28%,-12%,21%[59 µM]
CC(=O)c1ccc(SCC(=O)N(C2CCCC2)C2CCCC2)c(F)c1,.,.,-10%,.,.
Cc1ccc(Cn2c(C3CCN(C(=O)c4cccc(F)c4)CC3)n[nH]c2=O)cc1,.,.,45µM*,.,.
CC(NC(=O)CSc1nnnn1-c1ccc(O)cc1)c1ccc2c(c1)CCCC2 (centres undefined),.,.,-24%,.,.
CCN(CC)S(=O)(=O)NCc1ccccc1Cn1cccn1,.,.,4%,.,.
Cc1c(-c2ccccc2)c(=O)oc2cc(OC(=O)N3CCOCC3)ccc12,.,.,51%,.,.
CCCCOCC1CC(CC#CCN2CCCCC2)C(=O)O1 (centres undefined),-14%,-4%,-19%,1%,10µM*
CC1CCCN(CCOc2cccc(Oc3ccccc3)c2)C1 (centres undefined),-13%,-2%,?,6%,8.9µM*
CCOc1cccc2sc(N(CCCN(C)C)C(=O)c3ccc(C(=O)c4ccccc4)cc3)nc12,-16%,-5%,?,8%,71µM*
O=C(O)c1cc(S(=O)(=O)Nc2ccc3oc(=O)sc3c2)ccc1O,40µM*,-6%,?,79µM*,?
COc1ccccc1-c1ccc(OCCCN2CCC(C(O)(c3ccccc3)c3ccccc3)CC2)cc1,.,.,40µM*,.,.
COc1cccc(NC(=O)c2ccc(-c3ccccc3[N+](=O)[O-])o2)c1,45µM*,6%,-27%,-12%,?
Cc1cccn2cc(CN3CCN(S(=O)(=O)c4cccc(C(F)(F)F)c4)CC3)nc12,.,.,1%,.,.
SMILES,Sfp PPTase inh,Glioma ERSR ind,ALOX12 inh,VDR inhibitor,G9a inh
COc1ccc(NC(=O)c2ccc(C#N)cc2)cc1NS(=O)(=O)c1ccc(F)cc1,-13%,-2%,9%,-28%,8.9µM*
CC(=O)NCCn1c(C)cc2ccccc21,11%,-2%,-8%,-20%,-35%
CC(C)N1CCC(F)(c2nc(-c3ccccc3)no2)CC1,.,.,2%,.,.
O=C(NC1CCCCCC1)C(=O)N1CCN(C(=O)c2cc3ccccc3[nH]2)CC1,.,.,7%,.,.
CC(=O)C1=C(C)NC(SCSc2ccccc2)=C(C#N)C1c1cccnc1 (centres undefined),-93%,0%,.,-8%,?
CC(C)C(C)NC(=O)COC(=O)C1CCN(S(=O)(=O)c2ccc3c(c2)OCCO3)CC1 (centres undefined),.,-4%,3%,-13%,50µM*
CC(C)Cc1cnc(-c2ccccc2)[nH]1,.,.,3%[176 µM],.,.
c1ccc(-c2csc(Nc3cccnc3)n2)cc1,32µM*,17%,50%,-6%,-27%
CC(C)C[C@H](NC(=O)OC(C)(C)C)c1n[nH]c(=S)n1N,-52%,-8%,21%,-25%,10µM*
CCc1cc(C(c2ccc(OC)c(OC)c2)N2CCN(CC)CC2)c(NC(=O)c2ccco2)s1 (centres undefined),.,.,16µM*,.,.
COc1ccc(Nc2cc(C)nc3c(OC)cccc23)cc1,.,.,-20%,.,.
Cc1noc(C)c1CSc1nnc(-c2ccccc2F)n1CCc1ccccc1,-11%,-4%,-2%,0%,40µM*
O=C1/C(=C\c2ccc(Br)o2)SC(=Nc2ccccc2)N1c1ccccc1,-16%,-1%,0%,16%,40µM*
Cc1ccc(C(=O)COC(=O)CCCC(=O)Nc2cc(C(F)(F)F)ccc2Cl)cc1[N+](=O)[O-],.,.,3%,.,.
CC(=O)O[C@@]12CO[C@@H]1C[C@H](O)[C@@]1(C)C(=O)[C@H](O)C3=C(C)[C@@H](OC(=O)[C@H](O)[C@@H](NC(=O)OC(C)(C)C)c4ccccc4)C[C@](O)([C@@H](OC(=O)c4ccccc4)[C@H]21)C3(C)C,8.9µM*,.,.,.,17%[59 µM]
O=C(Nc1ccc(N2CCCC2)cc1)c1ccc2ccccc2c1,-1%,-2%,?,-2%,6.3µM*
COc1cc(/C=C/C(=O)C2C(=O)C=C(C)OC2=O)cc(Cl)c1OC(F)F (centres undefined),.,.,14µM*,.,.
Cc1ccc(C(=O)Oc2ccc(C(=O)COC(=O)C3CC(=O)N(Cc4ccco4)C3)cc2)cc1 (centres undefined),?,?,.,-16%,?
CCOC(=O)c1c(/N=C/c2ccc(O)cc2O)sc2c1CCC2,-11%,.,.,.,-10%[59 µM]
COc1ccc(N2CCN(C(=O)c3cc4c(s3)-c3ccccc3OC4)CC2)cc1,20%,-6%,-15%,-12%,10%
Cc1cccc(Nc2nc(-c3sc(C)nc3C)cs2)c1,-20%,4%,3%,-18%,?
Cc1ccc(S(=O)(=O)NN2C(=O)/C(=C/c3cccn3C)SC2=S)cc1,-17%,.,.,.,45µM*
CCCN(CCC)Cc1cc(=O)oc2cc(C)c(C)cc12,.,-2%,?,.,.
CCN1CCSc2ccc(C(=O)NCc3ccccc3C)cc21,-8%,2%,?,-5%,71µM*
COC(=O)Cn1c(=O)n(CCc2ccccc2)c(=O)c2sc3c(c21)COC(C)(C)C3,.,.,-19%,.,.
O=CNn1cnc2c(oc3nc(-c4ccccc4)cc(-c4ccco4)c32)c1=O,?,-4%,-5%,3%,50µM*
